In all, about 48,000 compounds went through this assay and about 13,000 (27%) showed an effect of 50% or more. This is one part of the list.

In this assay the test system is Wolbachia pipientis. Briefly: Anti-Wolbachia Cell-Based Screen. The class given is functional. Set-up: scale not given: in the data most compounds retested in dose-response had high values. The note with it: 5 µM.
`COCc1ncn2c1CN(C(=O)Nc1cccc(OC)c1)CC2`: the “Percent Effect” value worked out at 106.3%. As to `CC(=O)N1CCCN(C(=O)NCCOc2ccc3c(c2)OCO3)CC1`, the “Percent Effect” value is 96.11%.

On to `C[C@@H]1CN(Cc2ccncc2)C[C@]1(C)O`, for which the “Percent Effect” value is recorded as 97.25%. In the case of `Cn1cc(CN2CCC(F)(F)C3(CCN(c4cnccn4)C3)C2)cn1.O=C(O)C(F)(F)F.O=C(O)C(F)(F)F` (centres undefined), the “Percent Effect” value is -4.979%.

In the case of `O=C(Cn1nc2c(cc1=O)CSCC2)NC(Cc1ccccc1)C(=O)O` (centres undefined), the “Percent Effect” value is reported as 28.51%. The same measure for `CC(NC(=O)NCC1(c2ccc(F)cc2)CCCC1)c1nncn1C` (centres undefined): 121.9%; for `CCOC(=O)CN1CC(c2nc(-c3ccsc3)no2)C1.O=C(O)C(=O)O`: -3.591%. The same measure for `COc1cc(CN(C)C(=O)NC2CC2)ccc1SC`: 1.322%; for `Cc1nnc(NC(=O)NCc2ccc(N3CCC(C)CC3)nc2)s1`: 109.6%. The same measure for `CN(CCO)Cc1nnc(C2CCN(C(=O)CN3CCCC3)CC2)n1C`: -20.27%. As to `Cc1cnc(CNc2ncc(C)c(-c3cnn(C)c3)n2)cn1`, the “Percent Effect” value is listed as 99.76%.

In the case of `O=S(=O)(c1ccccc1F)N1CCCCC1c1cc[nH]n1` (centres undefined), the “Percent Effect” value is 126.5%. The same measure for `CCC1(O)CCCN(c2nc(C(C)(C)C)nc3c2cnn3C)C1` (centres undefined): -1.49%; for `CC(NS(C)(=O)=O)C(=O)N(C)Cc1cnn(-c2ccc(F)cc2)c1` (centres undefined): -5.663%; for `NC(=O)c1cnn2c(C3CCCN(C4CCOCC4)C3)ccnc12` (centres undefined): 143.8%. The same measure for `CC(C)NC(=O)[C@@H]1CCO[C@@H]2CCN(c3ncccn3)C[C@H]21`: -20.97%; for `O=C(c1cc(C2CC2)on1)N1CCCC(n2cncn2)C1` (centres undefined): 7.01%. For `CN(Cc1cccnc1)C1COC2(CCN(Cc3nccs3)CC2)C1.O=C(O)C(F)(F)F.O=C(O)C(F)(F)F.O=C(O)C(F)(F)F` (centres undefined), the “Percent Effect” value was 111.1%.

Take `N#Cc1cc(N2CCC(CS(N)(=O)=O)CC2)nc2ccccc12`: the “Percent Effect” value is on record as -7.143%.

In the case of `c1cc(CCn2ccc(NC3CCSCC3)n2)ccn1`, the “Percent Effect” value is 6.041%. The same measure for `CN1CCN(C(=O)C[C@@H]2COC[C@H]3CN(c4ccncn4)C[C@@H]23)CC1`: -4.365%.

Take `Cc1cncc(C(=O)N2CCNCC2C(=O)NCc2ccncc2)c1` (centres undefined): the “Percent Effect” value turned out to be -0.08971%.

Consider `Cc1[nH]c(-c2ccccc2)nc1C(=O)N1CC[C@H](CO)[C@@H](O)C1`, for which the “Percent Effect” value is on record as 5.886%. On to `CC(NCC(=O)Nc1ccc(N2CCCCCC2)cc1)c1cccs1` (centres undefined), for which the “Percent Effect” value was 140.9%. The same measure for `COC(=O)CN1CCN(c2nc3c(s2)c(C)nn3C)C(C)C1=O` (centres undefined): -10.29%. The same measure for `CC(C)CCN1CCC2(CCCN(c3nncs3)C2)C1.O=C(O)C(F)(F)F` (centres undefined): -9.122%; for `CCN(c1ccc(C(=O)Nc2c(C)nn(C(C)C)c2C)cc1)C(C)C`: -6.116%; for `O=C(C(CNCc1ccncc1)c1ccccc1)N1CCOCC1` (centres undefined): 0.2839%. The same measure for `Cc1ccc2ncn(CC(O)CN3CCC(C)CC3)c(=O)c2c1` (centres undefined): 8.084%. With `Cn1c(Cn2ccnc2)nnc1C1CCCN(CC(C)(C)C)C1` (centres undefined), the “Percent Effect” value was -0.4988%. On to `CC(=O)c1c(C)nn(CC(=O)Nc2ccc(F)cc2)c1C`, for which the “Percent Effect” value came to 6.274%. The same measure for `CC(C)(C)c1cc(NC(=O)C2COCCO2)n(-c2ccccn2)n1` (centres undefined): -13.16%; for `CC(NC(=O)NCC1(c2ccccc2)CCC1)c1nncn1C` (centres undefined): 0.9782%; for `c1ccc(-c2nc(CN3CCOC(Cn4cccn4)C3)cs2)cc1` (centres undefined): -16.04%.

For the compound `CCOCC1CN(Cc2ccco2)Cc2nccn2C1.O=C(O)C(F)(F)F` (centres undefined), the “Percent Effect” value amounted to 99.94%. The same measure for `Cc1nc(CN(C)C2CCN(CCCOc3ccccc3C)C2)no1` (centres undefined): 109.1%; for `COc1cccc2[nH]cc(CCNC(=O)N3CCC[C@H]3CO)c12`: 0.855%. For the compound `CC(C)Cn1cc(NC(=O)c2cccc(N(C)C)c2)cn1`, the “Percent Effect” value is given as -6.196%. The same measure for `CCc1cc(O)n2nc(C3CCN(C(=O)c4ccccn4)CC3)cc2n1`: 117.9%; for `CCc1c(C(=O)N2CCOC(C)(C)C2)cnn1-c1ccccn1`: 19.62%. The same measure for `CC(C)n1ccnc1C1CCN(C(=O)c2ccc(SCCO)cc2)CC1`: -4.655%. The same measure for `CCc1ccc(C(=O)N2CCCC2c2c(C)nn(C)c2OC)o1` (centres undefined): 54.64%; for `OC(CN1CCC(c2ccn[nH]2)CC1)c1cc(F)ccc1F` (centres undefined): 116%. `Cc1noc(C)c1CN1CCC[C@]2(C[C@@H](Oc3ccccn3)CO2)C1.O=C(O)C(F)(F)F.O=C(O)C(F)(F)F`: the “Percent Effect” value was -19.05%.

As for `OCCOc1ccc(NCc2cccc3[nH]ccc23)cn1`, the “Percent Effect” value amounted to 0.765%. The same measure for `CC(C)n1c(C2CCCN(CC(=O)NC(N)=O)C2)nc2ccccc21` (centres undefined): -22.16%; for `CC(C)c1noc(CS(=O)(=O)CC(=O)NCc2ccccc2)n1`: -6.671%. The same measure for `O=C1OCCN1Cc1ccc(C(F)(F)F)cc1F`: -29.22%; for `O=C1CC(c2ccsc2)c2snc(C(=O)O)c2N1` (centres undefined): -3.117%.

As for `CNC(=O)[C@@H]1C[C@H]2CN(C(=O)c3ccco3)C[C@H]2N1C.O=C(O)C(F)(F)F`, the “Percent Effect” value turned out to be -16.64%. The same measure for `CN(Cc1cnn(C)c1)C1CCN(c2cccc(-c3cscn3)c2)CC1`: -7.204%; for `Cc1cc(C)c2nc(CN3CC[C@@H](O)C3)cc(O)c2c1`: -21.84%; for `Cc1noc([C@@]23CCO[C@@H]2CCN(C(=O)c2cc(C)c(C)s2)C3)n1`: 6.303%. The same measure for `Cc1nc(CN(C)C2CCN(Cc3ccc4c(c3)OCCO4)C2)no1` (centres undefined): -0.871%. The same measure for `Cc1ccc(CC(=O)NCC(O)c2ccc(Cl)cc2Cl)cn1` (centres undefined): -14.52%. As to `c1ccc(CN2Cc3ccnn3CC(COCc3cccnc3)C2)nc1` (centres undefined), the “Percent Effect” value is reported as -0.5546%. The same measure for `CNC(=O)CCOC(=O)c1cccc(-n2cccn2)c1`: -2.822%; for `Cc1cccc(CN2C[C@H]3OC(=O)N(CCCN4CCOCC4)[C@H]3C2)n1`: -5.32%. The same measure for `Cn1ccnc1CN1CCC2(CC1)CN(CC1CC1)C(=O)CO2`: -0.08379%; for `COc1cc(CN2CCCCCC2c2cccs2)cc(OC)c1OC` (centres undefined): 88.88%; for `CC1N(CC2CC2)C(=O)COC12CCN(C(=O)c1cscn1)CC2` (centres undefined): -4.225%. The same measure for `CC1CCc2sc(C(=O)Nc3cnn(C)c3)cc2C1` (centres undefined): 18.64%; for `COc1cccc(CNC(=O)N2CCN3CCNC(=O)C3C2)c1` (centres undefined): -4.227%.

`CC(=O)Nc1nc(CN2CCn3c(nnc3C(C)C)C2)cs1`: the “Percent Effect” value stood at 134.2%.

The values above are taken from ChEMBL document CHEMBL3988442, “University of Dundee, Small-Polar-MMV Screening Library” (2021).
